Screening results (PubChem)
HCT116 PTEN-null – growth suppression of PTEN-null HCT116, primary screen, cell-based, CellTiter-Glo; viability, % at 10 µM; HCT116 PTEN-null viability, 60 h; active compounds read low; 140,000 tested, 1.2% active;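 active means viability at or below a set limit, 4 SD under the median of all tested compounds, cut at about 3.7% in these data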;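 further: PTEN knockout HCT116 line with beta catenin targeted HCT116 as companion control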
p97 ATPase inh – inhibitors of human p97 ATPase, primary screen, biochemical | 220,000 tested, 0.42% active | Transitional endoplasmic reticulum ATPase (Homo sapiens), P55072 | recombinant p97 ATPase, Kinase-Glo ATP luminescence, 3 h | inhibition, % at 8 µM; in the data active means inhibition above about 15%
Insulin prom inh – inhibitors of insulin promoter-driven GFP, primary screen, imaging, TRM-6 cells (human fetal islet line), eGFP reporter, cell count. reporter expression induced with tamoxifen. 130,000 tested, 0.9% active. inhibition, % at 2 µM;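 active means inhibition above the mean plus 3 SD, with well images judged a real hit on visual review, cut at about 60% in these data, passing the limit was not always enough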
HCT116 bCat-KO – primary screen for growth suppressors in beta-catenin knockout HCT116 cells (colon tumor, human); HCT116 beta-catenin knockout viability, CellTiter-Glo, 60 h; active compounds read low; viability, % at 10 µM; 140,000 tested, 1.5% active; AID 818, 2007;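 active means viability at or under a set limit, the compound median less 4 SD, cut at about 6% in these data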
ROMK primary – ROMK potassium channel modulators, primary screen, cell-based, thallium flux, MLSMR library. ATP-sensitive inward rectifier potassium channel 1 (Homo sapiens), P48048. Tet-inducible ROMK, thallium flux fluorescence; actives lie on both sides. B-score at 10 µM. 130,000 tested, 2% active. AID 1918, 2009;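 active means signal ratio slope over the read window, or its plate-corrected B-score, at least 3 SD from the plate mean, either direction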;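 further: B-score of the F/F0 ratio slope over 7 to 12 s after thallium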
Target sequence (P48048 whole entry, looked up): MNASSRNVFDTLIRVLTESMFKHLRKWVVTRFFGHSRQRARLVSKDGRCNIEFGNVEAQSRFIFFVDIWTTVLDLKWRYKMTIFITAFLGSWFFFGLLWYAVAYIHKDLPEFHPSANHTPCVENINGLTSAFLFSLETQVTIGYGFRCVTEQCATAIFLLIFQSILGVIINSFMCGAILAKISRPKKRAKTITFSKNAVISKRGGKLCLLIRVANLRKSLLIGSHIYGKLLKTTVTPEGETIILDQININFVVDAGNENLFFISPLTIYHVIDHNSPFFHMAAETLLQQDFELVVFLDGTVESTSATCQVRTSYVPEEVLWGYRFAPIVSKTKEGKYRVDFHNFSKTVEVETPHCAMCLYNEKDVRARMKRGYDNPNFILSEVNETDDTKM
L major viab – Leishmania major promastigote growth inhibition, primary screen. inhibition, % at 10 µM. 200,000 tested, 9% active. AID 1063, 2008. Leishmania major promastigotes, resazurin fluorescence viability; in the data active means inhibition above about 50%;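 further: promastigotes grown with compound for 44 hours at 28 °C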
Numbers stand for hits. Most compounds without a hit are left out; they make up all but 10% or so of the library.

Screening CC(C)CCN1CCN(Cc2cccc(-n3cccn3)c2)CC1CCO (stereo unspecified) returned p97 ATPase inh inactive and L major viab 83.
`O=C(Nc1ccc2nc(-c3ccco3)[nH]c2c1)c1ccco1` gave HCT116 PTEN-null inactive, p97 ATPase inh inactive, Insulin prom inh 82, HCT116 bCat-KO inactive, ROMK primary inactive and L major viab inactive.
Screening Cc1ccc(S(=O)(=O)c2c(N)n(Cc3ccco3)c3nc4ccccc4nc23)cc1 returned HCT116 PTEN-null inactive, p97 ATPase inh inactive, Insulin prom inh inactive, HCT116 bCat-KO inactive, ROMK primary inactive and L major viab 74.
`COc1cccc(CN2CCN(Cc3ccc4c(NC(C)=O)cccc4n3)CC2CCO)c1` (stereo unspecified) gave p97 ATPase inh inactive, ROMK primary inactive and L major viab inactive.
For Cc1ccc2c(n1)CC(C)(C)C/C2=N\O the results were HCT116 PTEN-null inactive, p97 ATPase inh inactive, Insulin prom inh 90, HCT116 bCat-KO inactive, ROMK primary inactive and L major viab inactive.
For CC(C)(C)C1CCc2[nH]c3ccccc3c(=O)c2C1 (stereo unspecified) the results were HCT116 PTEN-null inactive, p97 ATPase inh inactive, Insulin prom inh inactive, HCT116 bCat-KO inactive, ROMK primary inactive and L major viab 99.6.
`CCSc1nnc(N2C(=O)CC(c3ccsc3)C3=C2CC(C)(C)CC3=O)s1` (stereo unspecified) gave HCT116 PTEN-null inactive, p97 ATPase inh inactive, HCT116 bCat-KO inactive and L major viab 67.
`S=c1nccc(-c2ccc(Cl)cc2)[nH]1` gave p97 ATPase inh inactive.
`CC(C)(C)C(=O)Nc1ccc(S(=O)(=O)c2ccc(NC(=O)C(C)(C)C)cc2)cc1` gave HCT116 PTEN-null inactive, p97 ATPase inh inactive, Insulin prom inh 75, HCT116 bCat-KO inactive, ROMK primary inactive and L major viab inactive.
`O=C(CC1SC(=NCCc2ccccc2)N(/N=C/c2cccs2)C1=O)Nc1ccc(Cl)cc1` (stereo unspecified) gave HCT116 PTEN-null inactive, p97 ATPase inh inactive, HCT116 bCat-KO inactive and L major viab inactive.
For CCOc1cc(/C=N/Nc2ccccc2Cl)ccc1OCC(=O)O the results were HCT116 PTEN-null inactive, p97 ATPase inh inactive, HCT116 bCat-KO inactive, ROMK primary inactive and L major viab inactive.
Screening N#Cc1c(Nc2ccccc2)sc(C(=O)C2CC2)c1N returned HCT116 PTEN-null inactive, p97 ATPase inh inactive, Insulin prom inh inactive, HCT116 bCat-KO inactive and L major viab inactive.
For O=C(Nc1ccccc1F)c1ccc([N+](=O)[O-])s1 the results were p97 ATPase inh inactive, ROMK primary inactive and L major viab 100.
Screening Cc1[nH]nc(SCC(=O)NC2CCCCC2)c1[N+](=O)[O-] returned p97 ATPase inh inactive, ROMK primary inactive and L major viab inactive.
Screening Cc1ccc(SCc2cc(=O)[nH]c(Nc3nc(C)c4cccc(C)c4n3)n2)cc1 returned HCT116 PTEN-null inactive, p97 ATPase inh inactive, Insulin prom inh inactive, HCT116 bCat-KO inactive and L major viab inactive.
`COc1ccc(-n2c(CNc3ccc(C)cc3)nnc2SCC(=O)Nc2nc(-c3ccccc3)cs2)cc1` gave HCT116 PTEN-null 0.4, p97 ATPase inh inactive, HCT116 bCat-KO 0.8, ROMK primary inactive and L major viab inactive.
`COc1ccc(OCC(O)CN2CCN(Cc3ccc4c(c3)OCO4)CC2)cc1` (stereo unspecified) gave HCT116 PTEN-null inactive, p97 ATPase inh inactive, Insulin prom inh inactive, HCT116 bCat-KO inactive, ROMK primary inactive and L major viab 99.
Cc1ccc(N(CCC(=O)O)S(=O)(=O)c2ccccc2)cc1 was read as HCT116 PTEN-null inactive, p97 ATPase inh inactive, Insulin prom inh inactive, HCT116 bCat-KO inactive and L major viab inactive.
Screening O=C(Nc1nc2n(n1)C(c1ccc(Cl)cc1)CC(c1ccc(Cl)cc1)N2)c1ccco1 (stereo unspecified) returned HCT116 PTEN-null inactive, p97 ATPase inh inactive, HCT116 bCat-KO inactive, ROMK primary inactive and L major viab 76.
`CC(=O)c1cccc(NC(=O)/C=C/c2ccc([N+](=O)[O-])s2)c1` gave p97 ATPase inh inactive, Insulin prom inh inactive, ROMK primary inactive and L major viab inactive.
Screening Cc1ccc(NC(=O)NNC(=O)Cn2nc(-c3ccccc3)c(-c3ccccc3)c(C#N)c2=O)cc1 returned p97 ATPase inh 15, HCT116 bCat-KO inactive, ROMK primary inactive and L major viab inactive.
Screening CC(C)CCOc1ccc(C2CC(=O)N(C)C2=O)cc1 (stereo unspecified) returned p97 ATPase inh inactive, ROMK primary inactive and L major viab inactive.
For O=S(=O)(N/N=C1/CCCc2ccccc21)c1ccc(Br)cc1 the results were HCT116 PTEN-null inactive, p97 ATPase inh inactive, Insulin prom inh inactive, HCT116 bCat-KO inactive, ROMK primary -3.7 and L major viab inactive.
Cc1cc(NC(=O)COc2ccc(N(C)S(=O)(=O)c3ccccc3)cc2)no1 was read as HCT116 PTEN-null inactive, p97 ATPase inh inactive, Insulin prom inh 79, HCT116 bCat-KO inactive and L major viab inactive.
Cc1cc(C(=O)NCC(=O)OCC(=O)N(C(C)C)C(C)C)ccc1[N+](=O)[O-] was read as HCT116 PTEN-null inactive, p97 ATPase inh inactive, HCT116 bCat-KO inactive and L major viab inactive.
COc1cc(NC(=O)CSc2nncn2C)c(C)cc1[N+](=O)[O-] was read as p97 ATPase inh inactive, Insulin prom inh inactive, ROMK primary inactive and L major viab inactive.
For Cc1nc2sc(C(=O)Nc3ccccc3Cc3ccccc3)c(C)c2c(=O)[nH]1 the results were p97 ATPase inh inactive.
For O=C(/C=C/c1ccc(OC2CSC2)cc1)c1ccc(Cl)cc1 the results were HCT116 PTEN-null inactive, p97 ATPase inh inactive, Insulin prom inh inactive, HCT116 bCat-KO inactive, ROMK primary inactive and L major viab 54.
`Cn1c(=O)oc2cc(S(=O)(=O)NC3CCN(Cc4ccccc4)CC3)ccc21` gave HCT116 PTEN-null inactive, p97 ATPase inh inactive, HCT116 bCat-KO inactive and L major viab 50.
For CC(=O)n1nc(-c2ccccc2)nc1NCc1cccs1 the results were p97 ATPase inh inactive, ROMK primary inactive and L major viab inactive.
`CCCCC(=O)Nc1sc2c(c1C(=O)OCC)CCC(C=O)=C2Cl` gave HCT116 PTEN-null 1.1, p97 ATPase inh inactive, HCT116 bCat-KO 1.4, ROMK primary inactive and L major viab 99.
For c1ccc(-c2ccccc2OCCCCN2CCCCCC2)cc1 the results were p97 ATPase inh inactive, Insulin prom inh inactive, ROMK primary inactive and L major viab 99.
